An excerpt weighted towards active compounds, which were near 3.7% of everything screened.
ELG1 DNA repair – ELG1-dependent DNA repair inhibition; HEK293T ELG1-luciferase reporter, luminescence, 16 h; DNA damage induced by 5-fluorouridine; AID 504467; Potency, µM (highest dose often 46.1 µM), for inactives: top-dose activity change, negative = inhibition, actives largely listed as inhibitors; 2.3% of 330,000 active; further: on the % scale 0 is the no-effect control and ±100 the full control effect; nearly all actives have a fitted effect of over 55% in size
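Step one: seed 2,000 cells per well. Step two: pin-transfer compound or DMSO alongside 5-fluorouridine. Step three: incubate 16 hr, 37 °C, 5% CO2. Step four: add ONE-Glo, wait 30 min, read luminescence.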
A549 viability – kills or reduces viability of A549 cells in Nrf2 counter-screen. A549 ARE-Fluc cells, CellTiter-Fluor viability, 18-24 h. Potency, µM (titrated, usually from 46 µM), for the others: at the highest dose activity change, negative = cytotoxicity, most hits filed as inhibitors. 0.16% of 390,000 active; further: on the % scale 0 is the no-effect control and ±100 the full control effect
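A549 ARE_Fluc cells in 5% FBS OPTI-MEM were exposed to compounds in concentration-response for 18-24 h at 37 deg C. Viability was read by CellTiter-Fluor fluorescence (Ex 405/Em 525) after 30 min, before the luciferase read.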
Nrf2 activator – activators of Nrf2 (ARE) signaling | AID 624171 | Potency, µM (highest dose often 46.1 µM), for inactives: at the highest dose activation, most hits filed as activators | AREc32 ARE-luciferase reporter (MCF7-derived line), luminescence, 24 h | 0.31% of 410,000 active; further: % of control where 0% means no effect; nearly all actives have a fitted effect of over 65% in size
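Luciferase luminescence (Steady-Glo, 30 min at room temperature) served as the read-out of ARE activation in AREc32 cells treated with compounds for 24 hr at 37 deg C.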
Nrf2 inh – Nrf2 pathway inhibition | 2.1% of 360,000 active | Potency, µM (series often up to 46 µM), for the others: at the highest dose activity change, negative = inhibition, actives largely listed as inhibitors | A549 ARE-Fluc reporter, luciferase luminescence, 18-24 h | AID 504444; further: on the % scale 0 is the no-effect control and ±100 the full control effect; nearly all actives have a fitted effect of over 60% in size
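A549 ARE_Fluc cells (5000/well, 5% FBS OPTI-MEM) pre-incubated 2 h, then treated with compounds 18-24 h at 37C/5% CO2 in concentration-response. CellTiter-Fluor viability read first; BugLite luciferase luminescence after 15 min at room temperature gives Nrf2 activity.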
* marks the source's active call; other numbers are inactive results; ? = inconclusive; nt = no result shown; [ ] = dose if it differs, or a comment. The call rests on the fitted dose curve; in most records, active means well fitted curve in the direction sought with a large enough effect; inconclusive means small, poorly fitted or top-dose-only effect, or another doubt; inactive means no such curve, though single readings can be large; an effect the other way counts as inactive or inconclusive. Potency means the concentration at half of the fitted maximal effect.

SMILES	ELG1 DNA repair	A549 viability	Nrf2 activator	Nrf2 inh
CC(C)Cc1nc2oc3c(N4CCN(CCO)CC4)ncnc3c2c2c1CCCC2	?	?	-0.5%	-10.3%
CC(C)(C)c1cc(C(=O)NNC(=O)c2ccc(Cl)cc2)no1	-15.2%	-8.8%	0.1%	-21.2%
N/C(COc1ncn(-c2ccccc2)n1)=N\S(=O)(=O)c1ccc(Cl)cc1Cl	16.4µM*	3.1%	-0.1%	-8.4%
COc1ccc(NC(=O)C2CCCN(S(=O)(=O)c3ccc4c(c3)CCCN4C(C)=O)C2)cc1Cl (stereo not given)	?	-3.7%	2.1%	16.4µM*
CN(C)S(=O)(=O)c1cccc(NC(=O)CCc2nc3sc4c(c3c(=O)[nH]2)CCCC4)c1	11.2µM*	-15.7%	1.5%	16.4µM*
Cc1cc(/C=C2\Sc3ccccc3N2C)cc(C)[n+]1CC1CCCO1 (stereo not given)	?	4.11µM*	12.4%	1.16µM*
Cn1cnc2c(oc3ccccc32)c1=O	nt	7.9%	0.0%	-0.1%
CC(=O)Nc1ccc(S(=O)(=O)N2CCC(c3nc4ccc(C)cc4[nH]3)CC2)cc1	?	1.6%	0.6%	-26.8%
Cc1ccc(N(CC(=O)NC2CCCCC2)C(=O)CCCC(=O)Nc2ccccn2)cc1	-6.2%	-2.2%	0.1%	1.7%
O=S(=O)(c1ccccc1)c1nc(-c2ccc(F)cc2)oc1N1CCCCCC1	nt	-11.8%	6.4%	25.9µM*
Cc1cccc(C2CC(=O)Nc3cc4c(cc32)OCO4)c1 (stereo not given)	nt	2.1%	0.4%	?
Cc1ccc(C(C)(C)C)cc1S(=O)(=O)N1CC(=O)Nc2ccccc21	-1.7%	?	2.3%	25.9µM*
O=C(c1ccc(-n2nc(C(F)(F)F)c3c2CCCC3)cc1)N1CCOCC1	5.17µM*	9.9%	0.1%	0.8%
Cc1ccc(-c2csc3ncnc(N4CCN(c5ccccc5O)CC4)c23)cc1	5.8µM*	-2.6%	0.0%	13.7%
Cc1c(Cl)cccc1NC(=S)N1CCc2ccccc2C1	5.0%	1.5%	-0.7%	?
CN1C(=O)/C(=C/c2ccco2)SC1=Nc1ccc(N2CCOCC2)cc1	?	6.7%	-0.2%	-7.7%
COc1cccc(NC(=O)CCc2nc3c(C)nn(-c4ccc(C)cc4)c3n(C)c2=O)c1	nt	9.4%	0.2%	nt
COc1ccc(C(C(=O)NC2CCCCC2)N(Cc2cccs2)C(=O)Cc2c[nH]c3ccccc23)cc1 (stereo not given)	?	?	2.7%	?
COc1ccc(NC(=O)c2cncc(Br)c2)c(S(=O)(=O)N2CCOCC2)c1	11.2µM*	0.1%	-0.1%	-20.7%
CCn1c(C)cc(C(=O)COC(=O)c2ccccc2[N+](=O)[O-])c1C	?	-0.9%	-2.9%	0.731µM*
COc1nnc(-c2ccc(C)cc2)c2ccccc12	-0.2%	-1.3%	-0.3%	-1.1%
COC(=O)c1cc2c(n1S(=O)(=O)c1ccc(C)cc1)C(=O)C(=O)c1[nH]cc(C(=O)OCc3ccccc3)c1-2	nt	4.11µM*	-2.2%	4.11µM*
COc1ccc(CNc2ncc(-c3ccc(F)cc3)n2C)c2ccccc12	-14.1%	-0.4%	-1.9%	20.6µM*
Cc1sc2nc(C(C)C)nc(SCC(=O)N3CCN(C(=O)c4ccco4)CC3)c2c1C	18.4µM*	9.4%	2.2%	?
COc1cc(NS(=O)(=O)c2cc3[nH]c(=O)c(=O)[nH]c3cc2C)cc(OC)c1OC	11.6%	7.7%	-0.5%	6.1%
SMILES	ELG1 DNA repair	A549 viability	Nrf2 activator	Nrf2 inh
COc1cc(OC)c2ccc(=O)oc2c1C(CCN1CCCC1)c1ccc2c(c1)OCO2 (stereo not given)	6.5%	18.4µM*	0.8%	11.1%
CCCCNC(=O)Cn1nc(N2CCN(c3ccccc3OC)CC2)ccc1=O	nt	3.8%	0.8%	16.3%
CN(C)C(=O)c1cc(C(=O)c2ccccc2C(F)(F)F)c[nH]1	6.51µM*	-8.2%	2.8%	?
Cc1ccc(C(c2cc(Cl)c3cccnc3c2O)N2CCN(C)CC2)cc1 (stereo not given)	16.4µM*	0.7%	-0.5%	?
CCOc1ncccc1C(=O)Nc1nc(SC)ns1	?	14.6%	17.5%	?
CCC(=O)Nc1ccc(Nc2nc(C)c([N+](=O)[O-])c(Nc3ccc(NC(=O)CC)cc3)n2)cc1	11.6µM*	-14.7%	3.0%	?
O=[N+]([O-])c1ccccc1/C=N\Nc1nccs1	16.3%	-23.9%	?	-6.8%
CCc1nnc(NC(=O)c2ccc(S(=O)(=O)N3CCCC(C)C3)cc2)o1 (stereo not given)	-6.5%	-15.8%	-1.2%	?
CCCC/C(C)=N/NC(=O)CN(c1ccc(Br)cc1)S(=O)(=O)c1ccccc1	4.8%	-5.7%	1.6%	4.5%
O=C(Nc1nc(-c2ccc(Cl)s2)cs1)c1ccncc1	-2.0%	-1.0%	18.3%	?
O=S(=O)(c1ccc2c(c1)nc(COc1ccc(Cl)cc1)n2CC1CCCO1)N1CCOCC1 (stereo not given)	?	-19.5%	2.0%	10.3µM*
COc1ccc(-c2cc3nc(C)c(C)c(N4CCN(C(=O)c5ccoc5)CC4)n3n2)cc1	nt	nt	0.9%	nt
CCOC(=O)N1CCN(Cc2cc(Cl)c3cccnc3c2O)CC1	3.66µM*	-0.4%	6.6%	-1.9%
Cc1cc(=O)n2nc(-c3ccccc3)sc2c1C#N	?	-11.4%	2.24µM*	15.7%
Cc1nc2nc(NC(=O)c3ccc(Cl)cc3)[nH]n2c(=O)c1Cc1ccccc1	nt	-3.7%	-1.3%	4.1%
Cc1ccccc1OCCCCn1cnc2ccccc21	?	-1.6%	2.4%	6.51µM*
COc1ccccc1CCNC(=O)CCn1nc(C)c2c(C)n(-c3ccccc3)nc2c1=O	-9.7%	10.0%	-0.5%	?
CN(C)c1cc[n+](CC(=O)Nc2cccc([N+](=O)[O-])c2)cc1	-16.3%	4.5%	-0.7%	-14.6%
COc1ccc(NC(=S)NC(NC(=O)c2ccccc2Cl)C(Cl)(Cl)Cl)c([N+](=O)[O-])c1 (stereo not given)	?	?	-0.8%	?
COc1cc2c(OC(C)=O)c3c(c(-c4ccc5c(c4)OCO5)c2cc1OC)C(=O)OC3	-16.1%	?	16.5%	?
CCN(CC)S(=O)(=O)c1ccc(OC(C)C)c(NC(=O)c2c3c(nc4ccccc24)CCN(Cc2ccccc2)C3)c1	5.8µM*	-10.2%	3.3%	-25.3%
O=C(Nc1ccccc1N1CCOCC1)c1cc(-c2ccco2)nc2ccccc12	5.17µM*	-19.9%	6.4%	18.4µM*
O=C(NC1CCCCCCC1)C1CCN(c2nc3ccccc3o2)CC1	16.4µM*	-13.2%	-0.8%	nt
O=[N+]([O-])c1ccc2nc(-[n+]3c(-c4ccccc4)cc(-c4ccccc4)cc3-c3ccccc3)[nH]c2c1	23.1µM*	?	-0.4%	?
CNC(=S)NNC(=O)c1oc2nc(-c3ccccc3)cc(C)c2c1N	0.0%	0.9%	4.1%	7.7%
Cc1csc(=O)n1CC(=O)OCC(=O)Nc1ccc(Cl)cc1F	9.3%	-4.6%	-0.4%	5.8%
COc1ccc(C2=Nn3c(nnc3-c3ccccc3OC)SC2)cc1	nt	-9.3%	nt	?
CC(C)[C@@H]1Cc2[nH]c(=O)[nH]c(=O)c2[C@H](c2ccc(F)cc2)O1	nt	nt	-0.1%	nt

Assay outcomes: PubChem BioAssay, National Center for Advancing Translational Sciences (NCATS)
